Most compounds without a hit are left out; they make up all but 19% or so of the library.
Pf growth 48h = inhibits P. falciparum growth in the first generation, 48 h. 310,000 tested, 5.9% active. AID 504832. Potency, µM (titrated, usually from 28.7 µM), without a hit: at the highest dose activity change, negative = inhibition, usual class: inhibitors. P. falciparum luciferase growth in erythrocytes, 48 h; further: potency means the concentration at half of the fitted maximal effect; on the % scale 0 is the no-effect control and ±100 the full control effect
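Compounds are pin-transferred into medium, infected erythrocytes (2% hematocrit, 0.1% parasitemia final) are added, and plates sit one parasite generation at 37 C in 5% CO2. Detection reagent is then added and luminescence measured.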
Shiga inhibitor = Shiga toxin inhibition; inhibition, % at 38.7 µM; 290,000 tested, 9.2% active; AID 2315; Vero cells, Shiga toxin protein synthesis inhibition reporter; in the data active means inhibition mostly above about 28%, no sharp cut-off; inactive means mostly below about 43%; further: 0% is about no effect
SARS PLP yeast = inhibitors of SARS-CoV papain-like protease in yeast; S. cerevisiae expressing SARS-CoV PLpro, growth rescue; Potency, µM (titrated, usually from 32.9 µM), for the others: at the top dose activity, positive = growth rescue, hits mostly activators; 330,000 tested, 0.19% active; AID 485353; calls by dose curve; further: potency means the concentration at half of the fitted maximal effect; 0% is about no effect; nearly all actives have a fitted effect of over 55% in size
Cycloheximide cs = counter-screen hit for Shiga toxin inhibitors, cycloheximide; cell reporter, cycloheximide protein synthesis inhibition counterscreen; max response, %; 300,000 tested, 12% active; in the data active means max response mostly above about 13%, no sharp cut-off; inactive means mostly below about 14%; further: read at 38.3 µM for the half of the compounds with a filed dose; 0% is about no effect
AMA1-RON2 inh = inhibitors of Plasmodium falciparum AMA1-RON2 interaction; AID 720542; AlphaScreen AMA1-biotinylated RON2 peptide binding; Potency, µM (series often up to 58.2 µM), inactives show top-dose activity change, negative = inhibition, most hits filed as inhibitors; 360,000 tested, 0.2% active;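 further: potency means the concentration at half of the fitted maximal effect; 0% = vehicle wells and -100% = peptide control; nearly all actives have a fitted effect of over 45% in size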
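AMA1 (3D7) with his tag at 25 nM final met compounds first, then biotinylated RON2 peptide at 25 nM; detection used donor plus acceptor beads, 10 µg/mL apiece, read by AlphaScreen after 30 min at room temperature.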
Pf growth 96h = inhibits malaria parasite growth, 96 h | AID 504834 | Potency, µM (series often up to 28.7 µM), inactives show at the top dose activity change, negative = inhibition, actives largely listed as inhibitors | 320,000 tested, 6.9% active | P. falciparum luciferase reporter growth, 96 h; further: potency means the concentration at half of the fitted maximal effect; on the % scale 0 is the no-effect control and ±100 the full control effect
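96 h incubation, 37 C, 5% CO2, of luciferase-reporter P. falciparum-infected RBCs (2% hematocrit, 0.05% parasitemia final) with test compounds; endpoint luminescence.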
The depositor's hits bear a star; i = inactive; ? = inconclusive; nt = no result given; [ ] = dose if it differs, or a comment. Unless noted, the call rests on the fitted dose curve; in most records, active means well fitted curve in the direction sought with a large enough effect; inconclusive means small, poorly fitted or top-dose-only effect, or another doubt; inactive means no such curve, though single readings can be large; an effect the other way counts as inactive or inconclusive.

SMILES	Pf growth 48h	Shiga inhibitor	SARS PLP yeast	Cycloheximide cs	AMA1-RON2 inh	Pf growth 96h
COc1cc2c(cc1OC)C(c1ccccc1)N(Cc1ccc(S(=O)(=O)NC(=O)c3ccco3)cc1)CC2 (stereo not drawn)	nt	nt	nt	nt	-22%	nt
CN(C(=O)c1cccc(NC(=O)Cc2ccc(NC(=O)C3CCCN(C(=O)CCc4ccccc4)C3)cc2)c1)C1CCC1 (stereo not drawn)	nt	nt	nt	nt	6%	nt
O=C(COc1ccc(F)cc1Cl)Nc1nc(-c2ccccn2)cs1	?	nt	3%	nt	nt	13µM*
O=C(CSc1nc2cc(Cl)ccc2o1)Nc1ccc(N2CCOCC2)cc1	32%	72*	10%	31*	-5%	?
C/C(N)=C(/C#N)C(=O)CSc1nnc(Nc2ccccc2)s1	63%	139*	3%	42*	3%	7%
Cn1ccnc1SCC(=O)Nc1ccc(Cl)cn1	59%	31	0%	23*	24%	191%
O=C(O)C(=O)Nc1nc(-c2ccc3c(c2)OCCO3)cs1	38%	26*	-2%	14*	45%	21%
O=C(NC(=O)N1CCN(c2ccc(F)cc2)CC1)c1ccccc1	nt	32	23%	20*	-12%	?
Cc1ccccc1NC(=O)N1CCC(C(=O)c2ccc(F)cc2)CC1	4%	25	-2%	-2	-1%	?
Cc1nn(-c2ccccc2)c(N)c1C(O)(CSc1nccn1C)C(F)(F)F (stereo not drawn)	nt	-8	2%	-2	-15%	?
Oc1ccc(Nc2ccc3ccccc3c2)cc1	nt	nt	nt	nt	14µM*	nt
O=C(Nc1ccc(Br)cn1)c1ccc(Cl)s1	168%	84*	-3%	54*	3%	252%
C=CCNS(=O)(=O)c1cc(S(=O)(=O)NCC=C)c(OC)cc1OC	236%	-5	0%	1	9%	2.9µM*
COc1ccc(Cl)cc1NC(=O)CN(C)CC(=O)NCc1ccc(F)cc1	nt	nt	1%	nt	2%	nt
CCN1C(=O)/C(=C2/C=Cc3ccccc3N2CC)SC1=S	0%	81	0%	14*	10µM*	?
COC(=O)C1=C(C(=O)OC)SC2(S1)C(C(=O)OC)=C(C(=O)OC)SC1=C2c2cc(C)cc(C)c2NC1(C)C	5.9µM*	-11	nt	5	?	?
Cc1cc2c(c(=O)n1Cc1ccc3c(c1)OCO3)C(c1cccnc1)C(C#N)=C(N)O2 (stereo not drawn)	12µM*	-7	?	1	-11%	-12%[5.75 µM]
Cc1cccc(Oc2ccc(Cl)cc2N)c1	34%	89*	-3%	34*	0%	28%
CC1Cc2ccccc2N1C(=O)CN1CCc2ccccc2C1 (stereo not drawn)	?	-10	13%	-7	-3%	?
CCOc1ccc(CCNC(=O)C2=C(C)C(=O)OC23CCC(C)CC3)cc1 (stereo not drawn)	-4%	-8	3%	-2	-4%	10µM*
CC(C)c1ccc2nc(SCC(=O)NCC3CCCO3)c(C#N)cc2c1 (stereo not drawn)	19%	71*	-19%	23	5%	-20%
CCCCc1ccc(/C(C)=N/Nc2cc(N3CCOCC3)nc(C)n2)cc1	?	nt	-9%	-2	0%	1%
Cc1cc(C)n(C(=O)c2sc3cc(F)ccc3c2Cl)n1	12%	-4	5%	1	nt	-8%
Cn1nnc2cc(C(=O)Nc3ccccc3F)ccc21	75%	55*	-3%	31*	3%	-7%
COc1cc(/C=C/C(=O)c2c(O)cc(C)oc2=O)cc(OC)c1O	nt	-4	3%	1	-4%	-14%
Cc1ccc(C2OC(=O)C=C2c2ccccc2)cc1 (stereo not drawn)	?	nt	-3%	nt	2%	0%
